# Experimental data as given in PubChem BioAssay AID1851 (National Center for Advancing Translational Sciences (NCATS), 2009).
# Out of some 16,000 compounds screened, about 5,100 (32%) were called active. Not shown: some 25% with an inconclusive outcome. Calls come from the whole dose curve; as a rule, active = well fitted curve in the direction sought with a large enough effect; inconclusive = small, poorly fitted or top-dose-only effect, or effect the other way; inactive = no such curve, though single readings can be large or run the other way. Some of the results follow.
# Target: Cytochrome P450 3A4 (Homo sapiens) (UniProt P08684)
# Assay: Cytochrome panel assay with activity outcomes
# Conditions: recombinant CYP, pro-luciferin dealkylation, luminescence, p450-cyp3a4; series mostly up to 57.1 µM; activity, negative = inhibition: at the top concentration
# % is set by controls: 0 for no effect and ±100 for the full control effect.
# Sequence of Cytochrome P450 3A4 (Homo sapiens) (P08684 whole entry, looked up): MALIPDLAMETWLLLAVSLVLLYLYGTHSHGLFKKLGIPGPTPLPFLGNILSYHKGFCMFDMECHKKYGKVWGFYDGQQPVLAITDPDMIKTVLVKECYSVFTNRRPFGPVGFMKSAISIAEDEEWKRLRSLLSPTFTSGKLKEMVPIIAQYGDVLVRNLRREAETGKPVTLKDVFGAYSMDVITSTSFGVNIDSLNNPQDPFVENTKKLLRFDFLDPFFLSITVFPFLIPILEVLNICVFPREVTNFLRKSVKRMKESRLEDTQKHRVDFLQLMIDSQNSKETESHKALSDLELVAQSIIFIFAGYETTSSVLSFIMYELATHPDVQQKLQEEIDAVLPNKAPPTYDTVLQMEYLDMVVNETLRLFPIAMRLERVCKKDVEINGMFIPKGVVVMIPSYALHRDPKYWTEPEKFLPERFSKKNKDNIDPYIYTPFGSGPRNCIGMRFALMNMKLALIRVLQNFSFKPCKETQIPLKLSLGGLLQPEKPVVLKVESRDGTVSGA
Structure (SMILES),AC50,"activity, negative = inhibition"
COc1ncc2nc(-c3cccs3)c(=O)n(C)c2n1,15.8 µM (active),
O=c1c(-c2ccc(F)cc2)nc2cnc(N3CCNCC3)nc2n1Cc1ccc(F)cc1,7.94 µM (active),
CCC(=S)/C=C1\Sc2ccccc2N1CCCS(=O)(=O)O,,19.1% (inactive)
Cc1ccc(C(=O)N/N=C/c2sc(=O)n(Cc3cccc(C(=O)O)c3)c2Cl)cc1,,-1.74% (inactive)
CCOc1ccc(C2C(C(=O)O)c3ccccc3C(=O)N2CCN2CCOCC2)cc1 (configuration not stated),,-12.3% (inactive)
C#CCCCO/N=C1/C[C@@H](O)[C@@H](O)[C@@H]2[C@@H]3C(=O)N(Cc4ccccc4)C(=O)[C@H]3CC[C@@H]12,,-23.2% [at 11.4 µM] (inactive)
Nc1nc(SCC(=O)Nc2ccccc2Sc2ccc(Cl)cc2)n[nH]1,0.708 µM (active),
CC[C@H](C(=O)c1cccs1)C(O)(C(F)(F)F)C(F)(F)F,,-6.43% [at 11.4 µM] (inactive)
COC1=C(OC)C(=O)c2ccccc2C1=O,20 µM (active),
COc1cccc(-c2ccc3ncnc(NCCc4c[nH]c5ccc(OC)cc45)c3c2)c1,1.26 µM (active),
COc1ccc(C(=O)O/N=C/c2ccc(S(=O)c3ccc(Cl)cc3)nc2)cc1 (configuration not stated),,7.76% (inactive)
Nc1ncnc2c1nc(Sc1ccc(Cl)cc1)n2[C@@H]1O[C@H]2COP(=O)(O)O[C@@H]2[C@H]1O,,3.41% (inactive)
Cc1cc2nnc(SCC(=O)N3CCN(c4ccccc4)CC3)n2c(N)n1,14.1 µM (active),
COc1ccc(C(=O)N/N=C(\C)Cn2nc([N+](=O)[O-])cc2C)cc1,,-3.05% [at 2.29 µM] (inactive)
Cc1noc(C)c1-c1nc(NCCN2CCOCC2)c2ccccc2n1,12.6 µM (active),
O=C1Nc2ccccc2C(O)(C(=O)NCc2ccc3c(c2)OCO3)N1c1ccc(Cl)c(Cl)c1 (configuration not stated),0.126 µM (active),
Cc1ccc(/C=C2\OC(=O)c3ccccc32)cc1,12.6 µM (active),
C=CCn1c(SCC(=O)Nc2ncc(Cc3ccc(Br)cc3)s2)nnc1-c1ccncc1,1.41 µM (active),
Cc1nc2ccccn2c1C(=O)N/N=C/c1ccccc1[N+](=O)[O-],12.6 µM (active),
O=C(c1ccco1)N1CCC[C@@]2(CCN(c3ccncc3)C2)C1,1.26 µM (active),
c1ccc2c(c1)C(=Nc1ccc(N=C3c4ccccc4-c4ccccc43)cc1)c1ccccc1-2,,-5.03% [at 11.4 µM] (inactive)
Cc1ccc(SCN2CCCCC2)cc1 (tested in a mixture with another compound),,-20% [at 11.4 µM] (inactive)
CC(=O)NC(NC(C)=O)c1ccc(Br)cc1,,8.11% (inactive)
O=C(O)c1c(-c2c3ccc(=O)cc-3oc3cc(O)ccc23)cc2ccccc2c1-c1ccccc1,,-8.67% [at 11.4 µM] (inactive)

Structure (SMILES),AC50,"activity, negative = inhibition"
CCc1cc(C(=O)OC)c(NC(=O)CCCC(=O)O)s1,,-11.2% (inactive)
CC(C)(N=NC(C)(C)C(=N)N)C(=N)N,,-6.94% [at 11.4 µM] (inactive)
O=C(CCCN1C(=O)C2C3C=CC(C3)C2C1=O)N1CCN(c2ccccc2)CC1 (configuration not stated),0.794 µM (active),
O=C1COc2ccccc2CN1,,5.27% [at 2.29 µM] (inactive)
Cc1ccnc(NC(=O)c2cccc(NC(=O)COc3ccccc3)c2)c1,,-4.8% [at 2.29 µM] (inactive)
CN(C)C(=O)c1ccc(-c2cncnc2NCc2cccnc2)cc1,5.01 µM (active),
COc1cc2c(c(O)c1OC)C(=O)C(OC)CCC2 (configuration not stated),,-10.9% (inactive)
CCOC(=O)CC(=O)CSc1nc(-c2ccccc2)cc(-c2ccc(Cl)cc2)c1C#N,17.8 µM (active),
CCN(CC)S(=O)(=O)c1ccc2c(c1)nc(SCC(=O)N1CCOCC1)n2-c1ccccc1OC,3.98 µM (active),
COc1ccc2[nH]cc(CCNc3ccnc(-c4ccc5c(c4)OCO5)n3)c2c1,2.51 µM (active),
Cc1nc2c(OCc3ccccc3)cccn2c1CC#N,15.8 µM (active),
Cc1cc2ccccc2c[n+]1CC(O)C[n+]1cc2ccccc2cc1C,,-6.74% [at 11.4 µM] (inactive)
COC(=O)c1ccccc1NC(=O)c1ccc(F)cc1,,-21% (inactive)
N#Cc1cccc(-c2nccc(NCc3ccccc3)n2)c1,12.6 µM (active),
O=C1NC(c2cccc([N+](=O)[O-])c2)=CCN1c1ccccc1O,,-24.7% (inactive)
O=C(O)[C@@H]1Cc2c([nH]c3ccccc23)[C@@H](CCCCO)N1,,1.47% [at 11.4 µM] (inactive)
Oc1cc(O)c2c(c1)O[C@@H](c1ccc(O)c(O)c1)[C@H](O[C@@]1(c3cc(O)c(O)c(O)c3)Oc3cc(O)cc(O)c3[C@H](O)[C@@H]1O)C2,,-19.7% [at 11.4 µM] (inactive)
COCCn1c(=O)c(C)nc2cncnc21,12.6 µM (active),
O=[N+]([O-])c1ccc2ncccc2c1CCc1c([N+](=O)[O-])ccc2ncccc12,,-12.1% [at 11.4 µM] (inactive)
COc1ccc2[nH]cc(CCNc3ccnc(-c4c(C)noc4C)n3)c2c1,2.51 µM (active),
O=C1c2ccccc2C(=O)c2c1ccc(C(=O)O)c2-c1ccc2ccccc2c1,,-2.24% [at 11.4 µM] (inactive)
CC(C)=NOC[C@@H](O)COCc1ccco1,,-14.7% [at 11.4 µM] (inactive)
O=C1CC(c2ccccc2)Cc2nc(N3CCc4ccccc4C3)ncc21 (configuration not stated),,2.14% [at 2.29 µM] (inactive)
